Experimental findings from PubChem BioAssay AID2066 (NMMLSC, 2009) are described below.

Out of some 320,000 compounds screened, about 50 (0.02%) were called active. This is one part of a sample in which actives are shown more often than they occur. Unmarked numbers belong to inactive results.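 Rule for the calls: active = GFP response relative to DMSO above a set limit, near screen average plus 3 SD (cut at about 150% in these data); inconclusive = fewer than 70 cells counted for the yeast strain; inactive = the rest.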

This experiment can be described thus: yeast AGP1-GFP level changes, GLN3 branch – cell-based, multiplex flow cytometry, S. cerevisiae, MLPCN library, primary screen (AID 2066).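 Note: median GFP channel fluorescence of the gated AGP1 strain per well.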 The conditions noted are these: 3 h, at 10 µM, hits give high values, GFP as percent of DMSO wells. A general note: Flow cytometry measures light scatter and fluorescence of single cells or particles in a stream.
On to `CCOC(=O)c1ccccc1NC(=O)c1c(N)n(C)c(=O)[nH]c1=O`, for which the GFP response vs DMSO is 87.3%.

Take `COC(=O)c1sccc1-n1cccc1C(=O)C(=O)N1CCCCC1`: the GFP response vs DMSO was 92.6%.

For `Cc1ccc(Oc2cc(NC(=O)CCCn3nc(C)c([N+](=O)[O-])c3C)cc([N+](=O)[O-])c2)cc1`, the GFP response vs DMSO was 95.5%.

Take `CCOC(=O)C1C(=O)NCC1c1ccccc1` (stereo unspecified): the GFP response vs DMSO is 109%.

As to `CSc1ccc(S(=O)(=O)NCC(=O)OCC(=O)NC2(C#N)CCCCC2)cc1[N+](=O)[O-]`, the GFP response vs DMSO is 108%.

In the case of `CC1=CC(C)(C)NC(=S)N1NC(=O)c1ccccc1Cl`, the GFP response vs DMSO was 109%.

With `C#CCO[C@@H]1C[C@H](n2cnc3c(=O)[nH]c(NC(=O)C(C)C)nc32)O[C@@H]1CO`, the GFP response vs DMSO is 87.2%.

As for `CCC1(C)Cc2c(sc3nnn(CC(=O)Nc4ccc(Cl)cc4)c(=O)c23)CO1` (stereo unspecified), the GFP response vs DMSO was 98%.

As to `Cc1ccccc1NC(=O)C(C)c1ccc(-c2ccccc2)c(F)c1` (stereo unspecified), the GFP response vs DMSO is 97.8%.

`Nc1nc(NCc2ccccc2)n(-c2ccccc2)n1`: the GFP response vs DMSO was 99.9%.

Regarding `Cc1ccc(C(=O)CN2C(=O)NC3(CCOc4ccccc43)C2=O)s1` (stereo unspecified), the GFP response vs DMSO is 102%.

Turning to `CCn1cc(C(=O)Nc2cc(C)ccc2C)c(=O)c2ccc(C)nc21`, the GFP response vs DMSO was 108%.

Take `C=CCNC(=S)/N=c1/ccccn1Cc1ccccc1`: the GFP response vs DMSO is 108%.

For the molecule `Cn1nnnc1SCC(=O)Nc1ccccc1C(=O)NC1CC1`, the GFP response vs DMSO is 102%.

Turning to `CCOc1ccc(N2C(=O)CSC2=NC#N)cc1`, the GFP response vs DMSO is 88.3%.

As for `Cn1c(N)c(C(=O)COC(=O)C23CC4CC(CC(C4)C2)C3)c(=O)n(C)c1=O`, the GFP response vs DMSO is 103%.

With `O=C(OCC(=O)N1CCCCCC1)c1cnc(Cl)c(Cl)c1`, the GFP response vs DMSO was 97.1%.

Turning to `CC1CN(C(=O)c2cc(COc3c(F)cccc3F)on2)CCN1C` (stereo unspecified), the GFP response vs DMSO was 102%.

For `COc1ccc(C2=NN(C(=O)CSc3nc(=O)n4ccc(C)cc4n3)C(c3ccc(C)cc3)C2)cc1` (stereo unspecified), the GFP response vs DMSO is 107%.

On to `COc1cc(C(=O)OCC(=O)N(CC(C)C)C2CCS(=O)(=O)C2)ccc1OCC(C)C` (stereo unspecified), for which the GFP response vs DMSO was 103%.

As to `CS(=O)(=O)Nc1ccccc1C(=O)OCC(=O)NC1CC1`, the GFP response vs DMSO is 106%.

Take `Cc1ccc(NC(=O)Cn2cccc2C2=NC(c3ccccc3)CO2)c(C)c1` (stereo unspecified): the GFP response vs DMSO was 103%.

With `COC(c1ccccc1)(c1ccccc1)C(Oc1nc(C)cc(C)n1)C(=O)O` (stereo unspecified), the GFP response vs DMSO was 98.3%.

Turning to `COc1ccc(OC)c(S(=O)(=O)Nc2c(C)nn(C)c2C)c1`, the GFP response vs DMSO is 99.1%.

For the molecule `CCOC(=O)N1CCC(NC(=O)CN2C(=O)COc3ccc(C(C)(C)C)cc32)CC1`, the GFP response vs DMSO was 88.7%.

Regarding `Cc1ccc(C(c2nnnn2CS(=O)(=O)c2ccc(C)cc2)N2CCC(C)CC2)cc1` (stereo unspecified), the GFP response vs DMSO is 91.3%.

Regarding `CCCCCCCCCCCCC(NC(C)=O)(C(=O)OCC)C(=O)OCC`, the GFP response vs DMSO was 94.5%.

On to `Cc1ccc2[nH]c(=O)c(CN(C)S(=O)(=O)c3cccc4nonc34)cc2c1`, for which the GFP response vs DMSO is 118%.

Turning to `O=C(Nc1ccc(S(=O)(=O)N2CCCCCC2)cc1)c1c(F)cccc1F`, the GFP response vs DMSO is 93.4%.

As for `Cc1ccc(C)c(NC(=O)CCC(=O)N/N=C2/CC(=O)CC(C)(C)C2)c1`, the GFP response vs DMSO was 96.2%.

Regarding `CCOc1ccc2oc(C(=O)N(CC)CC(=O)Nc3ccc(NC(C)=O)cc3)c(C)c2c1`, the GFP response vs DMSO is 103%.

Turning to `S=c1nc2ccccc2c2nc(-c3cccnc3)[nH]n12`, the GFP response vs DMSO was 102%.

Turning to `CCOc1ncccc1C(=O)OCC(=O)Nc1cccc(S(=O)(=O)N2CCCCCC2)c1`, the GFP response vs DMSO was 100%.

In the case of `O=C(Nc1c2c(nn1-c1cccc(Cl)c1)CS(=O)(=O)C2)c1cccs1`, the GFP response vs DMSO is 90.9%.

Turning to `Cc1cccc(CSc2nc3c(c(=O)n2C)SCC3)c1`, the GFP response vs DMSO is 91.2%.

Turning to `COc1ccc(S(=O)(=O)N(C)C[C@@H]2Oc3ccc(NS(=O)(=O)c4cn(C)cn4)cc3C(=O)N([C@@H](C)CO)C[C@@H]2C)cc1`, the GFP response vs DMSO is 91.3%.

`Cc1nnc(CN(C)Cc2cn[nH]c2-c2ccc(-c3ccccc3)cc2)o1`: the GFP response vs DMSO is 108%.

Turning to `Cc1noc(C)c1CSCC(=O)N(CCC(C)C)c1c(N)n(Cc2ccccc2)c(=O)[nH]c1=O`, the GFP response vs DMSO was 102%.

For the molecule `Cc1nn2cc(-c3ccc(Cl)cc3)cnc2c1Br`, the GFP response vs DMSO is 102%.

For the molecule `CCN(CC)CCNS(=O)(=O)c1ccc(/C=C/C(=O)O)cc1`, the GFP response vs DMSO was 98.4%.

`O=C(CN1CCN(S(=O)(=O)c2cc(Cl)ccc2Cl)CC1)c1ccc(O)c(O)c1`: the GFP response vs DMSO is 94.9%.

`COc1cccc(NC(=O)C(Sc2nc3ccccc3c(=O)n2CC(C)C)c2ccccc2)c1` (stereo unspecified): the GFP response vs DMSO is 98.7%.

For the molecule `Cn1nccc1C(=O)NC1CCCc2c1cnn2-c1ccc(F)cc1F` (stereo unspecified), the GFP response vs DMSO is 95.7%.

With `Cc1cccc(OCC(=O)OCC(=O)Nc2ccc(Cl)cn2)c1`, the GFP response vs DMSO is 106%.

In the case of `CN=C(Nc1cccc(S(=O)(=O)N2CCOCC2)c1)c1ccccc1`, the GFP response vs DMSO was 111%.

As for `COc1ccc(CCNC2=CC(=O)CC(C)(C)C2)cc1`, the GFP response vs DMSO was 111%.

For the molecule `CC(c1ccccn1)N(C)C(=O)c1ccc2nc(Cc3cccc(Cl)c3)oc2c1` (stereo unspecified), the GFP response vs DMSO was 103%.

Regarding `COCCn1c(SCC(=O)Nc2ccccc2F)nc2c(c1=O)SCC2`, the GFP response vs DMSO is 96.5%.

In the case of `COc1ccccc1OCc1ccc(C(=O)NC(C)c2ccccc2)o1` (stereo unspecified), the GFP response vs DMSO was 95.8%.

As to `Cc1cccc(Nc2nc3c(S(=O)(=O)c4ccccc4)nnn3c3ccccc23)c1C`, the GFP response vs DMSO is 224% [may fluoresce green] (active).

`Cc1cc(C)cc(OCC(=O)OCC(=O)NC2CCCC2)c1`: the GFP response vs DMSO was 87.5%.

As for `COc1ccccc1NC(=O)C1=C(C)Nc2nc3ccccc3n2C1c1cccs1` (stereo unspecified), the GFP response vs DMSO was 97.6%.

As for `O=C1c2ccccc2C(=O)N1CC1c2ccccc2CCN1S(=O)(=O)c1ccccc1` (stereo unspecified), the GFP response vs DMSO is 96.4%.

Take `Cc1cc(C)nc(N2C(=O)CC(Cc3ccccc3)C2=O)n1` (stereo unspecified): the GFP response vs DMSO is 112%.

Take `CCn1cc(C(=O)N2CC(C)CC(C)C2)c(=O)c2cc(S(=O)(=O)N3CCCC3)ccc21` (stereo unspecified): the GFP response vs DMSO was 93.8%.

In the case of `Cc1nn(Cc2ccccc2)c(C)c1C(=O)N1CCN(CC(=O)Nc2ccccc2Cl)CC1`, the GFP response vs DMSO was 99.8%.

`NC(=O)C1CC=CCC1C(=O)OCC(Cl)=C(Cl)Cl` (stereo unspecified): the GFP response vs DMSO was 105%.

As for `CCOc1ccc(C2NC(=S)NC3=C2CCc2ccccc23)cc1` (stereo unspecified), the GFP response vs DMSO was 103%.

As for `COC(=O)c1cc(NC(=O)c2cc(C(C)(C)C)nn2Cc2cccc(C)c2)ccc1N1CCOCC1`, the GFP response vs DMSO is 97%.

For the molecule `CC(C)COc1ccc(C(=O)NNC(=O)CCC(=O)c2cccs2)cc1`, the GFP response vs DMSO is 107%.

As to `CC1(C)NC(=O)N(CC(=O)N2CCN(S(=O)(=O)c3ccccc3F)CC2)C1=O`, the GFP response vs DMSO is 95.5%.

For `CC(C)Cc1nn2c(=O)cc(O)nc2s1`, the GFP response vs DMSO was 106%.

Take `CCc1ccc(NC(=O)C(=O)NNC(=O)c2cccs2)cc1`: the GFP response vs DMSO was 107%.

On to `Cc1ccc(S(=O)(=O)c2nnn3c2nc(N2CCN(c4ccccn4)CC2)c2ccccc23)cc1`, for which the GFP response vs DMSO was 97.1%.

With `Cc1cc(C(F)(F)F)nn1CC(=O)N1CCCC1`, the GFP response vs DMSO was 97.4%.

Take `Cc1cc(C)c(OCCN2CC(C)OC(C)C2)c(Br)c1` (stereo unspecified): the GFP response vs DMSO was 103%.

Regarding `O=C(Nc1cccc(S(=O)(=O)N2CCCC2)c1)c1cncc(Br)c1`, the GFP response vs DMSO is 106%.

Turning to `Cc1ccc(S(=O)(=O)NC2CCCCCC2)cc1`, the GFP response vs DMSO was 103%.

As for `CCOC(=O)C(C)n1cnc2scc(-c3ccc(C)c(C)c3)c2c1=O` (stereo unspecified), the GFP response vs DMSO is 93.8%.

`N#Cc1ccccc1NC(=O)COc1c(Br)cc(Br)c2cccnc12`: the GFP response vs DMSO was 96.8%.

For `Cc1cc(C)c(NC(=S)N2CCCC2C(=O)O)c(C)c1` (stereo unspecified), the GFP response vs DMSO was 102%.

Consider `CC1CN(C(=O)c2ccc([N+](=O)[O-])s2)CC(C)O1` (stereo unspecified), for which the GFP response vs DMSO is 94.7%.

Turning to `O=C(Nc1cc(S(=O)(=O)N2CCOCC2)ccc1N1CCOCC1)c1c(F)cccc1Cl`, the GFP response vs DMSO was 103%.

`CC(=O)Nc1ccc(S(=O)(=O)NCC(=O)OCC(=O)c2ccc[nH]2)cc1`: the GFP response vs DMSO was 107%.

For the molecule `CC(=O)Nc1ccc(Nc2nc3c(S(=O)(=O)c4ccc(C)c(C)c4)nnn3c3ccccc23)cc1`, the GFP response vs DMSO is 100%.

As to `C=CCC(C(=O)c1ccccc1)[N+](C)(C)CC=C` (stereo unspecified), the GFP response vs DMSO was 96.9%.

For `O=C(O)C(F)(F)C(NCc1ccccc1)c1ccccc1` (stereo unspecified), the GFP response vs DMSO is 102%.

Regarding `Cn1cccc1C(=O)OCC(=O)c1ccc(Br)s1`, the GFP response vs DMSO is 100%.

`Cc1cccc(C)c1NC(=O)C1(N(C(=O)c2ccccn2)c2ccc(O)cc2)CCCCC1`: the GFP response vs DMSO was 97.2%.

Turning to `Cc1c(Cl)c([N+](=O)[O-])nn1Cc1ccc(C(=O)N/N=C\c2cc(Cl)ccc2O)o1`, the GFP response vs DMSO was 99.4%.

For the molecule `CCN(CC)CCCNC(=O)c1c(O)c2cc(F)cc3c2n(c1=O)C(C)CC3` (stereo unspecified), the GFP response vs DMSO was 88.3%.

For the molecule `CCOC(=O)C1CCCN(S(=O)(=O)c2ccc(-n3cnnn3)c(C)c2)C1` (stereo unspecified), the GFP response vs DMSO was 107%.

As for `Cc1ccc2c(c1)NC(=O)[C@@]1(C)[C@@H](c3ccccc3)[C@H]3COc4ccc(Cl)cc4[C@@H]3N1C2=O`, the GFP response vs DMSO is 98.7%.

For the molecule `CC(C)Cc1nnc(NC(=O)CCNC(=O)c2ccccc2Cl)s1`, the GFP response vs DMSO was 105%.

Turning to `O=C(O)c1cccc(S(=O)(=O)N2CC=C(c3ccccc3)CC2)c1`, the GFP response vs DMSO is 101%.

As for `COc1ccc(C(C)(C)C)cc1NC(=O)CCN1C(=O)C2CCCCC2C1=O` (stereo unspecified), the GFP response vs DMSO was 112%.

For `COc1cc(C)ccc1OCC(=O)OCC(=O)c1ccc[nH]1`, the GFP response vs DMSO is 100%.

Regarding `O=C(OCC(=O)N1CCN(C(=O)c2ccco2)CC1)c1ccc(Cl)c(Cl)c1`, the GFP response vs DMSO is 103%.

Regarding `COc1cccc(C(=O)Nc2cc3c(cc2Br)OCCCO3)c1`, the GFP response vs DMSO is 92%.

With `COc1ccccc1N(CC(=O)Nc1ccc(C(F)(F)F)cc1)S(C)(=O)=O`, the GFP response vs DMSO is 109%.

As for `C/C=C/c1ccc(OCC(=O)NNC(=O)CN(C)S(=O)(=O)c2ccc(C)cc2)c(OC)c1`, the GFP response vs DMSO was 91.6%.
